LmPK inh = inhibitors of Leishmania mexicana pyruvate kinase; Potency, µM (highest dose often 57.5 µM), without a hit: at the top dose activity change, negative = inhibition, hits mostly inhibitors; 290,000 tested, 0.37% active; purified LmPK, Kinase-Glo ATP luminescence, 1 h; AID 1721; active means well fitted curve in the direction sought with a large enough effect; inconclusive means small, poorly fitted or top-dose-only effect, or another doubt; inactive means no such curve, though single readings can be large; an effect the other way counts as inactive or inconclusive; further: potency means the concentration at half of the fitted maximal effect; on the % scale 0 is the no-effect control and ±100 the full control effect
Target sequence (Q27686 whole entry, looked up): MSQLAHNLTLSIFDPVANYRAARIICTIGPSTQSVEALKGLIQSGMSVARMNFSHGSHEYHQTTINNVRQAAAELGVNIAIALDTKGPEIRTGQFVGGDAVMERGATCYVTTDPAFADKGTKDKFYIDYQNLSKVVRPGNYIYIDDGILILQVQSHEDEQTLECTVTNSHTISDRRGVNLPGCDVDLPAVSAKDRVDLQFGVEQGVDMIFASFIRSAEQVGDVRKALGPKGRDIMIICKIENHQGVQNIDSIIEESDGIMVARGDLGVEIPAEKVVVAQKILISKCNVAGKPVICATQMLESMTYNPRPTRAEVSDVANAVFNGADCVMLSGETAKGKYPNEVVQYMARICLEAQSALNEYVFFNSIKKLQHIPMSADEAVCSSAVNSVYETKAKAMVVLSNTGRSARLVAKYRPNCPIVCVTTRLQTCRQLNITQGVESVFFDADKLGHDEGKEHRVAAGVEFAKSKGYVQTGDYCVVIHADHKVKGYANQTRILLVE
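Screened at intermediate enzyme activity to detect both inhibitors and activators: LmPK at 0.1 nM, with a 0.5 nM enzyme column as activation reference. PEP 0.5 mM, ADP 0.1 mM; ATP detected by luminescence after 1 h.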
NS1 function inh = inhibitors of influenza NS1 protein function; Potency, µM (highest dose often 46.1 µM), for the others: at the highest dose activity, positive = more growth; 270,000 tested, 0.4% active; further: potency means the concentration at half of the fitted maximal effect; actives are rising curves; nearly all actives have a fitted effect of over 50% in size
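In this qHTS, NS1 from influenza A is expressed in budding yeast, where it slows growth. Cells are switched from glucose to 2% galactose medium (pH 6.0, -URA), treated with compound, and growth recovery is read at OD600.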
Tb PYK inh = T. brucei pyruvate kinase inhibition. Q57TT1. TbPYK enzyme, Kinase-Glo Plus ATP luminescence, 45 min. AID 624173. 410,000 tested, 0.12% active. Potency, µM (series often up to 76.8 µM), for the others: at the top dose activity, negative = inhibition, actives largely listed as inhibitors; active means well fitted curve in the direction sought with a large enough effect; inconclusive means small, poorly fitted or top-dose-only effect, or another doubt; inactive means no such curve, though single readings can be large; an effect the other way counts as inactive or inconclusive; further: potency means the concentration at half of the fitted maximal effect; on the % scale 0 is the no-effect control and ±100 the full control effect; nearly all actives have a fitted effect of over 50% in size
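Assay buffer: 50 mM TEA pH 7.2, 100 mM KCl, 10 mM MgCl2, 0.05% BSA, 0.01% Tween-20. Pyruvate kinase from T. brucei plus substrate met compound, then ADP (130 uM final). Luminescence was read post 45 min RT.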
CHX counter = counter-screen for Shiga toxin inhibitors: cycloheximide protein synthesis inhibition; max response, %; AID 2314; cell reporter, cycloheximide protein synthesis inhibition counterscreen; 300,000 tested, 12% active; in the data active means max response mostly above about 13%, no sharp cut-off; inactive means mostly below about 14%; further: read at 38.3 µM for the half of the compounds with a filed dose; 0% is about no effect
SARS PLP yeast = inhibitors of SARS-CoV papain-like protease in yeast | Potency, µM (doses to about 32.9 µM), inactives show at the top dose activity, positive = growth rescue, most hits filed as activators | 330,000 tested, 0.19% active | S. cerevisiae expressing SARS-CoV PLpro, growth rescue; further: potency means the concentration at half of the fitted maximal effect; 0% is about no effect; nearly all actives have a fitted effect of over 55% in size
Shiga toxin inh = blocks Shiga toxin action in Vero cells | 290,000 tested, 9.2% active | Vero cells, Shiga toxin protein synthesis inhibition reporter | inhibition, % at 38.7 µM; in the data active means inhibition mostly above about 28%, no sharp cut-off; inactive means mostly below about 43%; further: 0% is about no effect
Starred values were filed as active, the others as inactive; ? = inconclusive; . = no result given; [ ] = remark or other dose. The full list was thinned out, with hits kept by preference. Unless noted, the call rests on the fitted dose curve.

SMILES	LmPK inh	NS1 function inh	Tb PYK inh	CHX counter	SARS PLP yeast	Shiga toxin inh
Cc1nc2ncccn2c1-c1csc(NCc2ccco2)n1	4.4%	-4.1%	-10.5%	11.3	3.1%	8.9
COc1ccc(C(=O)OCC(=O)NC2CCCC2)cc1OC	-3.5%	-3.0%	-8.3%	-1.3	0.1%	-5.5
Clc1cccc(N2CCN(c3nc4ccccc4c4nc(-c5ccccc5)nn34)CC2)c1	.	.	0.5%	.	.	.
CCN(CC)CCn1c2ccccc2c2nc3ccc([N+](=O)[O-])cc3cc21	2.7%	-2.3%	-24.8%	27.1*	-0.9%	91.7*
O=C(c1ccncc1)c1ccc(NC(=O)c2cccs2)cc1	4.5%	.	3.0%	29.2*	-6.4%	148.1*
CN1c2ccccc2-c2nc(SCC(=O)Nc3ccccc3C(F)(F)F)ncc2S1(=O)=O	.	.	-4.0%	.	.	.
O=C(N/N=C/C=C/c1ccccc1)c1ccccn1	-0.8%	-4.1%	-7.0%	55.1*	-2.8%	68.3*
COC(=O)N1C(=O)[C@](c2ccsc2)(C(C)C)N1C(=O)OC	-0.1%	-5.7%	-8.3%	19.7*	-6.0%	13.8
Cc1ccccc1Cn1nc(C)c(NC(=O)c2noc3c2CCCC3)c1C	0.1%	-17.0%	-11.1%	0.3	-2.6%	-5.6
COc1ccc(N2C(=O)NC(=O)C2=O)cc1	0.2%	13.9%	-3.6%	40.3*	2.1%	4.3
Cc1cccc2cccnc12	.	.	-0.6%	.	0.6%	.
CCOC(=O)CSc1nc2c(sc3ccccc32)c(=O)n1Cc1ccc(OC)cc1	.	.	-3.9%	.	.	.
O=c1[nH]c(SCc2ccc(Cl)cc2)nc2ccsc12	7.1%	.	9.8%	44.3*	0.3%	61.8*
CC1CC1C(=O)Nc1nc2ccc(S(C)(=O)=O)cc2s1 (configuration not stated)	2.2%	-8.8%	-1.3%	28.0*	-2.9%	59.1*
O=C(NN=C(Cc1ccccc1)Cc1ccccc1)c1ccccc1O	1.9%	.	-0.7%	11.0	-1.0%	18.2
COc1ccc(C2c3c(oc4ccc(F)cc4c3=O)C(=O)N2Cc2ccc3c(c2)OCO3)cc1 (configuration not stated)	.	.	-1.8%	.	.	.
CCN1CCN(c2ccc(NC(=O)c3cccnc3)cc2Cl)CC1	1.2%	-7.9%	1.9%	10.8*	5.7%	16.2
COc1ccc(C(=O)CC(=O)c2ccccc2)cc1	.	.	-0.7%	.	.	.
CC(C)(C)c1ccc(/C=C2\Oc3cc(O)ccc3C2=O)cc1	3.6%	-30.6%	1.6%	61.0*	-10.5%	125.4*
COC(=O)Nc1nnc(-c2ccc(OC)cc2)s1	?	-11.2%	0.8%	29.6*	-2.1%	101.5*
N#Cc1nc(-c2ccccc2F)oc1NCCN1CCOCC1	8.1%	-8.1%	1.1%	-3.2	4.4%	1.3
COc1ccc(-c2nnn(CC(=O)N(Cc3ccco3)C(C(=O)NCC3CCCO3)c3ccco3)n2)cc1 (configuration not stated)	8.6%	-1.6%	5.1%	0.7	2.0%	-12.5
CCc1ccccc1NC(=O)NC1CCCCC1	-11.4%	5.0%	9.6%	14.2*	?	12.7
Cc1cc(C)c2c(NC(=S)NC(=O)c3ccccc3)nn(C)c2n1	1.0%	.	-0.4%	8.3	14.7%	-16.1
CCOc1ccc(NC(=O)c2ccc(CNc3c(NC4CCCCC4)c(=O)c3=O)cc2)cc1	1.8%	4.6%	-0.4%	-5.2	12.9%	-6.1
SMILES	LmPK inh	NS1 function inh	Tb PYK inh	CHX counter	SARS PLP yeast	Shiga toxin inh
O=C(N/N=C/c1ccccn1)c1ccncc1	-0.8%	-1.9%	2.6%	51.8*	0.1%	96.8*
Cc1ccc(/C(N)=N/OC(=O)c2cccs2)cc1	?	-62.5%	5.0%	39.0*	-84.0%	37.2*
Cc1ccc(Nc2cc(C)nc(-c3ccccc3O)n2)cc1	6.1%	-17.6%	5.3%	28.9*	-27.5%	94.6*
O=C(CSc1nccn1C1CCCC1)Nc1cccc(F)c1	.	.	5.4%	.	.	.
Cc1ccc2nc(-c3ccccn3)oc2c1	15.8µM*	-14.5%	-25.0%	30.3	-7.2%	30.9
CCN(CC)CC(=O)Nc1nc(-c2ccc(Cl)cc2)cs1	13.0%	-9.1%	-4.0%	7.0	-4.2%	12.4
CN(C)S(=O)(=O)c1ccc(Cl)c(NC(=O)COC(=O)CNS(=O)(=O)c2c(F)cccc2F)c1	.	.	6.6%	.	.	.
COc1ccccc1C(=O)N(C)c1nnc(-c2ccccc2)s1	0.7%	-50.2%	12.8%	37.1*	1.8%	65.8*
COc1ccc(-n2cc(-c3ccc(Cl)cc3)[nH]c2=S)cc1	-1.3%	3.5%	-38.0%	13.1*	0.9%	12.9
COc1ccc(Cl)cc1NC(=O)CSc1nc(=O)n(Cc2ccco2)c2c1CCC2	.	.	-9.8%	.	.	.
CC(=O)OCC(=O)[C@@]1(O)CCC2C3CCC4=CC(=O)CC[C@]4(C)C3=CC[C@@]21C (some centres not stated)	.	.	0.1%	.	.	.
O=C(CSc1nc2nn(-c3ccccc3)c(=O)c-2c2n1CCCCC2)c1ccc(OC(F)F)cc1	.	.	0.5%	.	0.4%	.
COc1ccc(S(=O)(=O)NCCS(=O)(=O)N2CCN(c3ccccc3)CC2)cc1OC	.	.	3.5%	.	.	.
Cc1nnc(CN(C)C(=O)c2cc(COc3ccc(C)c(C)c3)on2)o1	5.5%	-10.0%	0.0%	35.9*	1.2%	43.7
N/C(=N\OC(=O)CCCCCN1C(=O)c2ccccc2C1=O)c1ccccc1	5.3%	-12.2%	2.0%	36.5*	0.7%	70.7*
Cc1ccc(NC(=O)NCc2cccn2C)cc1C	-2.6%	6.0%	2.0%	18.1*	-1.3%	58.8*
COc1ccc(NC(=O)CN2CCN(C3c4ccccc4-c4ccccc43)CC2)cc1	2.9%	-5.8%	2.7%	57.3*	-13.5%	41.5*
O=C(Nc1ccccc1)OCCCc1ccccc1	4.6%	.	-11.5%	50.1*	-0.9%	133.1*
Cc1cccc(CNS(=O)(=O)c2ccc(-c3coc(C)n3)cc2)c1	.	.	-2.7%	.	.	.
C/C(Cn1cnc([N+](=O)[O-])n1)=N\NC(=O)c1ccc(Br)cc1	0.0%	5.3%	-0.9%	18.4*	1.8%	44.0*
Cc1cccc2sc(NNC(=O)c3ccc(S(=O)(=O)N4CCCC(C)C4)cc3)nc12 (configuration not stated)	-3.2%	-12.1%	?	3.3	8.91µM*	15.7
C=CCN1C(=O)c2ccc(C(=O)OCC(=O)N(CC)c3c(N)n(Cc4ccccc4)c(=O)[nH]c3=O)cc2C1=O	.	.	-5.8%	.	.	.
Oc1cccc(NC(=S)N=Nc2c(O)[nH]c3ccccc23)c1	0.1%	3.1%	-3.9%	42.1*	0.4%	62.1*
CCc1nnc(NC(=O)CSc2nc3c(cc2C#N)CCC3)s1	-0.9%	4.0%	0.3%	32.0*	0.4%	70.2*
O=C1c2ccccc2C(=O)N1CCN1CCc2ccccc21	-3.7%	-12.0%	-1.0%	37.2*	-5.9%	93.9*
Cc1ccc(OCC(=O)Nc2ccc(Cl)cc2)c([N+](=O)[O-])n1	.	.	-11.9%	.	3.2%	.
COc1ccc2cc(/C(C)=N/NC(=O)C3CC3)ccc2c1	0.3%	.	-2.1%	26.3*	-0.9%	48.5*
Cc1c(C(=O)N2CCN(S(C)(=O)=O)CC2)oc2ccccc12	3.3%	8.5%	-2.1%	9.2*	-0.5%	17.3
COC(=O)c1ccc(-n2cc(-c3ccc(OC)cc3)[nH]c2=S)cc1	-6.7%	-0.5%	-38.4%	6.9	2.8%	51.5
Cc1c(C(=O)O)cccc1-c1ccc(/C=N/n2cnnc2)o1	-0.2%	2.3%	-11.8%	28.1*	-0.8%	37.7
